# PubChem BioAssay (NCATS)
# Records with an inconclusive call do not appear. Calls of active or inactive are those of the source. Calls follow the shape of the dose curve; as a rule, active = well fitted cell-killing curve with a large enough effect; inconclusive = small, poorly fitted or top-dose-only effect, or effect the other way; inactive = flat fitted curve, though single readings scatter.
# Assay: Cell Viability - LYMP2-003 (AID 965);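 also: cells exposed to compounds for 24 h before reading; 0% = DMSO only and full effect = 92 µM tetraoctylammonium bromide; nearly all actives have a fitted effect of over 50% in size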
# Conditions: LYMP2-003 lymphoblastoid cell viability; series mostly up to 92.2 µM; activity change, negative = cytotoxicity: at the top concentration
# Excerpt: NIH Chemical Genomics Center [NCGC]
# NIH Molecular Libraries Screening Centers Network [MLSCN]
# National Institutes of Environmental Health Sciences [NIEHS]
# National Toxicology Program [NTP]
# We have developed a 1536-well cell-based assay for quantitative high throughput screening (qHTS) against a number of cell lines to determine in vitro cytotoxicity of small molecules. This particular assay uses a human lymphoblastoid cell line (LYMP2-003) purchased from Coriell Institute for Medical Research.
# NCGC Assay Protocol Summary:
# The CellTiter-Glo luminescent cell viability assay (Promega) is a homogeneous method to measure the number of viable cells in culture. The end point readout of this assay is based on quantitation of intracellular ATP, an indicator of metabolic activity, using the luciferase reaction. Luciferase catalyzes the oxidation of beetle Luciferin to oxyluciferin and light in the presence of ATP. The luminescent signal is proportional to amount of ATP present.
# Using the CellTiter-Glo luminescent cell viability assay, the amount of cellular ATP was measured in the lymphoblastoid cell line with complete culture medium following compound treatment for 24 hours. The assay was performed in opaque white Kalypsys 1536-well plates. In the screen, tetraoctylammonium bromide was used as positive control. Library compounds were measured for their ability to cause acute toxicity in the cell line, as reflected by a decrease in intracellular ATP levels, in a concentration-dependent manner. […] AC50 values were determined from concentration-response data modeled with the standard Hill equation.
# qHTS protocol for CellTiter Glo lymphoblastoid cellular assay
# [Step] [Parameter] [Value] [Description]
# 1. Reagent; 5 uL; 2500 lymphoblastoid cells/well
# 2. Time; 5 hr; 37 C incubation
# 4. Controls; 23 nL; Tetraoctylammonium bromide 6.4pM to 92 uM
# 5. Time; 24 hr; 37 C incubation
# 6. Reagent; 5 uL; CellTiter Glo reagent
# 7. Time; 30 min; Room Temperature
# 8. Detection; Luminescence; Viewlux plate reader
# Keywords: cell viability, cytotoxicity, lymphoblastoid cell line, luminescence, NTPHTS, NTPHTS_NCGC, NIEHS, DSSTox, MLSMR, MLSCN, NIH Roadmap, qHTS, NCGC
row,Compound,"activity change, negative = cytotoxicity"
1,C=C(C)C(=O)OCC(C)O (stereo not given),11% (inactive)
2,CC(=O)OCCC(C)C,2.64% (inactive)
3,Cc1ccccc1C(N)=O,9.13% (inactive)
4,O=C(O)c1ccc(Cl)c(Cl)c1,1.01% (inactive)
5,Nc1cc(Cl)c([N+](=O)[O-])cc1O,4.53% (inactive)
6,NC(=O)/N=N/C(N)=O,-6.66% (inactive)
7,O=[N+]([O-])c1ccc(CCO)cc1,11.6% (inactive)
8,CC(=O)Nc1ccc(C)cc1,-3.38% (inactive)
9,COC(=O)c1ccccc1,7.74% (inactive)
10,CCC1CO1 (stereo not given),12.2% (inactive)
11,CCOc1cc(OCC)c(C(C)=O)cc1OCC,12.7% (inactive)
12,O=CNc1ccccc1,14.9% (inactive)
13,CCCCN(CCO)CCCC,4.32% (inactive)
14,COC(=O)CCCC(=O)OC,17.6% (inactive)
15,Cc1ccc(C)cc1,12.8% (inactive)
16,C(=C/c1ccccc1)/c1ccccc1,6.41% (inactive)
17,CCCCCCCCN,6.27% (inactive)
18,O=[N+]([O-])c1cccc(Cl)c1,0.548% (inactive)
19,CCC(C)(C)C(=O)O,8.91% (inactive)
20,CC(C)(C)OCC1CO1 (stereo not given),9.04% (inactive)

row,Compound,"activity change, negative = cytotoxicity"
1,Cc1ccccc1C(=O)O,4.85% (inactive)
2,OC1CCCC1,4.85% (inactive)
3,O=C(O[C@@H](C(=O)O)[C@@H](OC(=O)c1ccccc1)C(=O)O)c1ccccc1,8.63% (inactive)
4,ClC/C=C/CCl,9.72% (inactive)
5,Cc1ccc2cccnc2c1,0.71% (inactive)
6,O=C(O)c1ccc(C(=O)O)cc1,7.91% (inactive)
7,CCC(O)C(C)(C)C (stereo not given),19.8% (inactive)
8,C=CCCCCCC,16% (inactive)
9,c1ccc(Nc2ccccc2)cc1,9.06% (inactive)
10,Cc1ccc2oc(=O)ccc2c1,9.97% (inactive)
11,CC=C(Cl)Cl,8.21% (inactive)
12,N#CC1(O)CCCCC1,19.4% (inactive)
13,CC(=O)Nc1ccccc1C,8.89% (inactive)
14,Cc1cccc2cccnc12,8.92% (inactive)
15,CC(C)N(C)C,-1.57% (inactive)
16,Nc1ccccc1[N+](=O)[O-],8.33% (inactive)
17,CCCCCCCCCCCCOCC1CO1 (stereo not given),6.73% (inactive)
18,CCN(Cc1ccccc1)c1ccccc1,20.5% (inactive)
19,O=[N+]([O-])c1cc(C(F)(F)F)ccc1Cl,16.9% (inactive)
20,Cc1ccc2ncccc2c1,14.3% (inactive)
